Source: PubChem BioAssay (National Center for Advancing Translational Sciences (NCATS))
Rows were chosen to be rich in hits. Some 4.7% of all compounds tested hit in one or more screens of this group.
D1 ag = activates the human D1 dopamine receptor; hit rate 1% among 360,000; HEK293 T-REx D1 cells, calcium flux, agonist mode; P21728; activation, % at 2 µM; AID 504660
Target sequence (P21728 whole entry, looked up): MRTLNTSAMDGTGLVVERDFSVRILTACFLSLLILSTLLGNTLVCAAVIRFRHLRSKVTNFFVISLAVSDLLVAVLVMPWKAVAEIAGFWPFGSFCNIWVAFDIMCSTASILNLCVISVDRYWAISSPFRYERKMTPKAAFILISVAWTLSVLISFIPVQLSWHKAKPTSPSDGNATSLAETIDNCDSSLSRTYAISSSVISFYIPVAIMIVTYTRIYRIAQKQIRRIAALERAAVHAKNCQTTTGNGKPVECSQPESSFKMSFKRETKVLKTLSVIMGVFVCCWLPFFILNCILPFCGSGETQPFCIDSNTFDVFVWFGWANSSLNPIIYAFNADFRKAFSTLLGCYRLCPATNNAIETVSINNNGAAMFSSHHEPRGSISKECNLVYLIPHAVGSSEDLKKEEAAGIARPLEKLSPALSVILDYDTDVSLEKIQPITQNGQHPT
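Agonism was scored from calcium flux recorded over 180 s (1 read/s) after pintool compound addition, following a 10-cycle baseline. Cells were inducible force-coupled HEK293 TREx D1, plated overnight at 30 C and loaded with no-wash calcium dye.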
TRHR agonist = agonists of human TRH receptor | TRHR cells, calcium flux fluo-8, FDSS agonist mode | activation, % at 2 µM | hit rate 0.18% among 360,000
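Steps: seed TRHR cells overnight; add fluo-8 no-wash Ca dye, RT 30 min–1.5 h; record 10 s baseline; pin-transfer compounds; monitor fluorescence 1 cycle/s for the agonist window. Calcium increases flag candidate agonists.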
TRHR PAM = allosteric enhancers of human TRH receptor; TRHR cells, fluo-8 calcium fluorescence, EC20 TRH enhancement; hit rate 0.66% among 360,000; enhancement, % at 2 µM; AID 493056; P34981; in the data active = enhancement above about 30%
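TRHR-expressing cells loaded with fluo-8 calcium dye were read kinetically (ex 480/em 530) during compound addition, then stimulated with an EC20 of TRH (10 nM final). Enhancement of the Gq-mediated intracellular calcium response was scored.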
D1 antagonist = human D1 dopamine receptor antagonism; HEK293 TREx D1 cells, calcium flux, dopamine EC80; stronger effect = lower value; activity change, negative = inhibition, % at 10 µM; hit rate 3.2% among 360,000; AID 504652; in the data active = activity change below about -30%
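Inducible Hek293 Trex D1 cells (tetracycline, overnight, 30 C). Calcium dye 30–90 min RT. Antagonist mode: EC80 dopamine added after 180 s compound read.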
D1 PAM = potentiators of human D1 dopamine receptor; AID 504651; HEK293 TREx D1 cells, calcium flux, dopamine EC20 potentiation; hit rate 0.036% among 360,000; potentiation, % at 10 µM; in the data active = potentiation above about 30%
Numbers stand for hits; . = inactive; / = no result shown. Rule as the data show it, unless noted: active = activation above about 30%; inactive = the rest.

SMILES | D1 ag | TRHR agonist | TRHR PAM | D1 antagonist | D1 PAM
COc1ccc(/C=N/NC(=O)CCn2cnc3ccccc32)cc1 | . | . | . | -51 | .
Cc1sc2ncnc(NCC(c3ccco3)N(C)C)c2c1C (centres undefined) | . | . | . | -35 | .
Cc1cc(C)nc(Nc2n[nH]c(Cc3ccccc3)n2)n1 | . | . | 75.2 | . | .
CCN(CC)c1ccc(N)cc1S(=O)(=O)Nc1ccc(OC)cc1 | . | . | . | . | .
CC1(C)C(=O)Nc2ccccc2N1C(=O)COC(=O)c1ccc(NC(N)=O)cc1 | . | . | . | . | .
COc1ccc(CNC(=O)c2sc3nc4n(c(=O)c3c2C)CCCCC4)cc1 | 50 | . | . | . | .
Cc1ccc(-n2c(SCC(=O)Nc3c(C)cccc3C)nc(O)c(C)c2=O)cc1 | . | . | . | . | .
O=C(NCC1CCCO1)C1CC(c2ccc(Cl)c(Cl)c2)=NO1 (centres undefined) | . | . | . | -32 | .
NCCOc1ccc(C23CC4CC(CC(C4)C2)C3)cc1 | 127 | . | . | . | 36
CCCCNC(=S)N/N=C1\C(=O)c2cccc3cccc1c23 | . | . | . | . | .
CC(=O)Nc1ccc(NC(=O)c2ccccc2CCc2ccccc2)cc1 | . | . | . | -31 | .
CC(C)(C)OC(=O)N1CCC(c2c(C(=O)Nc3ccc4c(c3)OCCO4)cnn2-c2ccc(F)cc2F)CC1 | . | . | . | -35 | .
COc1ccccc1NCC(O)COc1ccc(C(C)(C)C)cc1 (centres undefined) | . | . | . | . | .
CN(C)c1ccc(C(CNS(=O)(=O)c2ccc(F)cc2)N2CCOCC2)cc1 (centres undefined) | . | . | . | . | .
COc1ccccc1C(=O)Nc1cccc(C(=O)OCc2cc(=O)n3cc(C)sc3n2)c1 | . | . | . | -31 | .
CCN(C(=O)CCS(=O)(=O)c1cc2[nH]c(=O)c(=O)[nH]c2cc1C)c1ccccc1 | . | . | . | -79.7 | .
N#C/C(=C\c1cccc(NC(=O)c2ccccc2Cl)c1)C(=O)NCCc1ccccc1 | . | . | 34.9 | . | .
O=[N+]([O-])c1cc(C(F)(F)F)cc([N+](=O)[O-])c1NCCNC(=S)Nc1ccc(Cl)c(Cl)c1 | . | . | . | -32 | .
O=c1[nH]c(Cc2ccc(F)cc2)nc2scc(-c3ccc(F)cc3)c12 | . | . | . | . | .
CCOC(=O)c1c(C)[nH]c(C(=O)OCC(=O)N2CCN(S(=O)(=O)c3ccc(C)cc3C)CC2)c1C | . | . | . | . | .
CCOC(=O)Cc1csc(NC(=O)Cc2ccc(Br)cc2)n1 | . | . | . | -37 | .
COc1ccc(CNC(=O)c2ccc3nc(CCc4ccccc4)oc3c2)c(OC)c1 | . | . | . | -42 | .
CC1(NC(=O)c2cccc(S(=O)(=O)N3CCCc4ccccc43)c2)CCS(=O)(=O)C1 (centres undefined) | . | . | . | -83 | .
CCCCc1nc(SCc2ccc([N+](=O)[O-])cc2)n[nH]1 | . | . | . | -30.1 | .
COc1cc(Cl)c(C)cc1NC(=O)C(OC(=O)CNC(=O)c1ccccc1)c1ccccc1 (centres undefined) | . | . | . | . | .
SMILES | D1 ag | TRHR agonist | TRHR PAM | D1 antagonist | D1 PAM
O=C(CCC(=O)Nc1ccc(F)cc1)N/N=C/c1cccs1 | . | . | . | . | .
CCCOc1ccccc1N/C(=N/c1nc(C)cc(C)n1)NC(=O)Nc1ccc(Cl)cc1 | . | . | . | -50 | .
CN1CCN(c2ccc(CNC(=O)c3ccco3)cc2)CC1 | . | . | . | . | .
COc1ccc(CNC(=O)CCc2nc3cccnc3n2Cc2ccccc2)cc1 | . | . | . | . | .
COc1ccc(-c2cc(C(F)(F)F)nc(SCC(=O)NCc3ccc(F)cc3)n2)cc1 | . | . | . | . | .
Cc1nc2ccccn2c1C(=O)NC1CCCc2ccccc21 (centres undefined) | . | . | . | -34 | .
Cc1ccc(S(=O)(=O)NCC(c2ccc(N(C)C)cc2)N2CCc3ccccc32)cc1 (centres undefined) | . | . | . | . | .
COc1ccc(S(=O)(=O)Oc2ccc3c(c2)O/C(=C\c2cccnc2)C3=O)cc1 | . | . | . | . | .
CCOC(=O)c1ccc(NC(=O)Nc2ccon2)cc1 | . | . | . | . | .
COc1ccc(C)cc1NC(=O)CSc1ccc(-c2ccco2)nn1 | . | . | . | . | 42
CC(CCOS(N)(=O)=O)c1ccccc1 (centres undefined) | . | . | . | . | .
Cc1cc(C)n(-c2ccc(NC(=O)C3CCCCN3C(=O)c3ccoc3)cc2)n1 (centres undefined) | . | . | . | . | .
COc1ccc(OC)c(S(=O)(=O)NCc2cccn2Cc2cccc(C)c2)c1 | . | . | . | . | .
CCOc1ccc(-c2nnc(SCC(=O)N(CC)c3cccc(C)c3)o2)cc1 | . | . | . | . | .
